# Experimental data published in PubChem BioAssay (EPA / NIEHS).
# More than one record can exist for a structure, and the calls need not agree. Active and inactive are the calls of the source. How the source made its calls: active means hit-call score of the fitted dose curve at least 0.9, where 1 is the maximum; inactive means score below 0.9.
# What was measured:
# [1] = target: Hypoxia-inducible factor 1-alpha (Homo sapiens) (UniProt Q16665); assay: ATG_HIF1a_CIS: Attagene CIS-FACTORIAL HepG2 Assay for human Hypoxia Inducible Factor 1 (HIF1A) (AID 2282951); conditions: HepG2 Attagene cis-factorial HIF1a reporter transcription; actives raise or lower the signal
# Sequence of Hypoxia-inducible factor 1-alpha (Homo sapiens) (Q16665 whole entry, looked up): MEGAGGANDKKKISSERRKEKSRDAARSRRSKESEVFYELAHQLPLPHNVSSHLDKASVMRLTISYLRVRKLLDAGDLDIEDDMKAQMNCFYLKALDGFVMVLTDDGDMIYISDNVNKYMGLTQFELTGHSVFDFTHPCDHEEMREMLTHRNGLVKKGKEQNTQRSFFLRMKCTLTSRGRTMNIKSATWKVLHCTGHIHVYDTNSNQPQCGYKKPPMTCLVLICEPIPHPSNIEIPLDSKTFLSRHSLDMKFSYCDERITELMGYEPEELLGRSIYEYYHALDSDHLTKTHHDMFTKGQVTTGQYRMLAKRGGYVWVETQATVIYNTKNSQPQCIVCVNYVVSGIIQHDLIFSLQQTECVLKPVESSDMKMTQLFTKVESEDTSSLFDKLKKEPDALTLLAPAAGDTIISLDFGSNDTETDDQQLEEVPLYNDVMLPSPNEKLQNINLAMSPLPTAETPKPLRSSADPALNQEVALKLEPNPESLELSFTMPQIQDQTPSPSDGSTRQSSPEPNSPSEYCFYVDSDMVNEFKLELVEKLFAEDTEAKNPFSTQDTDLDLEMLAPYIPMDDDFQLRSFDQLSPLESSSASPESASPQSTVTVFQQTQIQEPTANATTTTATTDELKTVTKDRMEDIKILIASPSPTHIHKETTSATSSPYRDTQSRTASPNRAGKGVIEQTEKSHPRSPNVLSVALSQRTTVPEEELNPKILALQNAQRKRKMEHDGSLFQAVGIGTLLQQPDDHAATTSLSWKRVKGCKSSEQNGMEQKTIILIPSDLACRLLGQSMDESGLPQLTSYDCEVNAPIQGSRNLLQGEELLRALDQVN
# Outline: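 HepG2 cells transiently transfected with multiple cis-regulated reporter transcription units measure endogenous transcription factor activity. After 24 h exposure, reporter mRNA is quantified by RT-PCR with 6-FAM labelling, HpaI digestion and capillary electrophoresis. Bidirectional fitting against DMSO.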
# [2] = target: Hepatocyte nuclear factor 6 (Homo sapiens) (UniProt Q9UBC0); assay: ATG_HNF6_CIS: Attagene CIS-FACTORIAL HepG2 Assay for human Hepatocyte Nuclear Factor 6 (HNF6) (AID 2282952); conditions: HepG2 Attagene cis-factorial HNF6 reporter transcription; actives raise or lower the signal
# Sequence of Hepatocyte nuclear factor 6 (Homo sapiens) (Q9UBC0 whole entry, looked up, the tested form may be a part): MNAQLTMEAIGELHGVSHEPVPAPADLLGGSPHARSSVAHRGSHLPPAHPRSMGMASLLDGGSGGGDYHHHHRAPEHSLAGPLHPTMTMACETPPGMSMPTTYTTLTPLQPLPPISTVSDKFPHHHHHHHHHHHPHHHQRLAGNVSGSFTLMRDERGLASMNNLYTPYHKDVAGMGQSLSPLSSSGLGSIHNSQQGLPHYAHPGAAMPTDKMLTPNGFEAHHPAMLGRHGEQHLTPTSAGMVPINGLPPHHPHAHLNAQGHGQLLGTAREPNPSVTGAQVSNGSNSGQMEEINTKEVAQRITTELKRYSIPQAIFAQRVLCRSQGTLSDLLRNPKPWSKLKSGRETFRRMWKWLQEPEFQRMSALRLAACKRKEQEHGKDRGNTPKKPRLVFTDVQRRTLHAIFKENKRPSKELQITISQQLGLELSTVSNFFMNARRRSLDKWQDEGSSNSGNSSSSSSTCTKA
# Outline: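 Reporter mRNA induction or loss in HepG2 after 24 h exposure; transient cis-MRTU transfection; fragments quantified by capillary electrophoresis; bidirectional analysis, DMSO as negative control.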
# [3] = ATG_MRE_CIS: Attagene CIS-FACTORIAL HepG2 Assay for human Metal Responsive Element (MRE) (AID 2282954); conditions: HepG2 MRE cis-reporter transcription, Attagene multiplex; actives raise or lower the signal
# Outline: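 After a 24 h chemical exposure, transiently transfected HepG2 cells yield RNA whose reporter sequences are amplified, FAM-labelled and sized by capillary electrophoresis. Curves are fitted bidirectionally relative to DMSO.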
# [4] = ATG_PBREM_CIS: Attagene CIS-FACTORIAL HepG2 Assay for human Phenobarbital-responsive Enhancer Module (PBREM) (AID 2282955); conditions: HepG2 PBREM cis-reporter, Attagene multiplexed transcription; actives raise or lower the signal
# Outline: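 HepG2 cells transiently transfected with multiple cis-regulated reporter units measure endogenous transcription factor activity; 24 h compound exposure. Reporter mRNA quantified by RT-PCR, fluorescent labelling, HpaI digestion and capillary electrophoresis; bidirectional fit versus DMSO.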
# [5] = target: Paired box protein Pax-6 (Homo sapiens) (UniProt P26367); assay: ATG_Pax6_CIS: Attagene CIS-FACTORIAL HepG2 Assay for human Paired Box 6 (PAX6) (AID 2282956); conditions: HepG2 CIS-FACTORIAL PAX6 reporter transcription, RNA readout; actives raise or lower the signal
# Sequence of Paired box protein Pax-6 (Homo sapiens) (P26367 whole entry, looked up): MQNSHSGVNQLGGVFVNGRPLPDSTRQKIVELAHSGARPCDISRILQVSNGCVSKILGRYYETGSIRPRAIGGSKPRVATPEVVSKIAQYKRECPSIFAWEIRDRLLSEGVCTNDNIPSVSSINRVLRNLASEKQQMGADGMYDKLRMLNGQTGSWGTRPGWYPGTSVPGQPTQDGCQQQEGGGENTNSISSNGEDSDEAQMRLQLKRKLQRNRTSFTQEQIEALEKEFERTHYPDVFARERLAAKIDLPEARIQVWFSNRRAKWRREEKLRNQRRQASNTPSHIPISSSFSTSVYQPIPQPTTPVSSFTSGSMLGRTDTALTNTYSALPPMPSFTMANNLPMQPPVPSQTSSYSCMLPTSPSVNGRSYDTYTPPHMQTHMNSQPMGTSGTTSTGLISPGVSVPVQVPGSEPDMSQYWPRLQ
# Outline: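 Transient MRTU transfection of HepG2 → compound exposure 24 h → TriZol RNA, oligo(dT) RT → PCR, 6-FAM primer extension, HpaI cut → capillary electrophoresis; activity fitted both directions against DMSO.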
# [6] = ATG_PXRE_CIS: Attagene CIS-FACTORIAL HepG2 Assay for human Pregnane X Receptor Element (PXRE) (AID 2282957); conditions: HepG2 Attagene CIS-FACTORIAL PXRE reporter, mRNA; actives raise or lower the signal
# Outline: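 Transiently transfected HepG2 cells were dosed and incubated for 24 h. RNA was then isolated, DNase-treated, reverse-transcribed and reporter sequences amplified. Labeled, HpaI-digested fragments were quantified by capillary electrophoresis against DMSO.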
# [7] = ATG_PPRE_CIS: Attagene CIS-FACTORIAL HepG2 Assay for human Peroxisome Proliferator-activated Response Element (PPRE) (AID 2282958); conditions: HepG2 PPRE cis-element reporter, Attagene transcription factor profiling; actives raise or lower the signal
# Outline: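 HepG2 cells are transiently transfected with multiplexed cis-promoter reporter units to report endogenous PPAR activity. After 24 h dosing, reporter mRNA is read by RT-PCR and capillary electrophoresis. Fitting is bidirectional against DMSO.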
# [8] = ATG_RORE_CIS: Attagene CIS-FACTORIAL HepG2 Assay for human RAR-related Orphan Receptor Element (RORE) (AID 2282959); conditions: HepG2 Attagene cis-factorial RORE reporter, mRNA; actives raise or lower the signal
# Outline: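 HepG2 cells carrying transiently transfected cis-regulated reporter units; RORE-driven reporter mRNA quantified 24 h post-dosing by RT-PCR, 6-FAM primer extension, HpaI digestion and capillary electrophoresis. Bidirectional fit versus DMSO.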
# [9] = ATG_Sox_CIS: Attagene CIS-FACTORIAL HepG2 Assay for human SRY-box transcription factor (SOX) (AID 2282960); conditions: HepG2 Attagene cis-factorial SOX reporter, mRNA; actives raise or lower the signal
# Outline: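 HepG2 cells transiently transfected with multiple cis-regulated reporter units, then dosed for 24 h. Reporter mRNA quantified by RT-PCR, fluorescent labelling, HpaI digestion and capillary electrophoresis; bidirectional fit versus DMSO.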
# [10] = target: Heat shock factor protein 1 (Homo sapiens) (UniProt Q00613); assay: ATG_HSE_CIS: Attagene CIS-FACTORIAL HepG2 Assay for human Heat Shock Transcription Factor 1 (HSE) (AID 2282953); conditions: HepG2 HSE cis-reporter, Attagene RNA transcription; actives raise or lower the signal
# Sequence of Heat shock factor protein 1 (Homo sapiens) (Q00613 whole entry, looked up): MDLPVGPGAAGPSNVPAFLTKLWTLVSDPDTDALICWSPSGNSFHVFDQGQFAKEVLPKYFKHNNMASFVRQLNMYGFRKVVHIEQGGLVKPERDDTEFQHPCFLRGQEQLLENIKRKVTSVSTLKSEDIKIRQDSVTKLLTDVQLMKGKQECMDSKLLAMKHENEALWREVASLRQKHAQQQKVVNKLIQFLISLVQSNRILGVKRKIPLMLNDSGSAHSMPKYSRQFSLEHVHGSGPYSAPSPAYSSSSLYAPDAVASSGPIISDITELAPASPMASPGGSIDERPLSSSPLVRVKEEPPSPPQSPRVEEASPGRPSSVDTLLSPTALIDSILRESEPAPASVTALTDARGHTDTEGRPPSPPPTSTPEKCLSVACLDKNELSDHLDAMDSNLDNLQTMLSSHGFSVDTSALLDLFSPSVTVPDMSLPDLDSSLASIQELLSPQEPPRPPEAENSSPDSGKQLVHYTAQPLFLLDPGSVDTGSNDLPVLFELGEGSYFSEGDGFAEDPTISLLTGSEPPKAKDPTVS
# Outline: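 Endogenous transcription factor activity in transiently transfected HepG2, read as reporter mRNA by RT-PCR with fluorescent capillary electrophoresis after 24 h. Gain or loss of signal fitted versus DMSO baseline.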
compound,measurement,setting,value
CC(C=O)Cc1ccc2c(c1)OCO2 (stereo not drawn),outcome,[1],inactive
same,outcome,[2],inactive
same,outcome,[3],inactive
same,outcome,[4],inactive
same,outcome,[5],inactive
same,AC50,[6],17 µM (active)
same,outcome,[7],inactive
same,outcome,[8],inactive
same,outcome,[9],inactive
Cc1ccc2nc3sc(=O)sc3nc2c1,outcome,[1],inactive
same,outcome,[2],inactive
same,outcome,[3],inactive
same,outcome,[4],inactive
same,AC50,[5],7.08 µM (active)
same,AC50,[6],6.36 µM (active)
same,outcome,[7],inactive
same,AC50,[9],6.58 µM (active)
N#CCCC(Br)(C#N)CBr (stereo not drawn),outcome,[1],inactive
same,AC50,[2],33.4 µM (active)
same,AC50,[3],49.5 µM (active)
same,outcome,[4],inactive
same,AC50,[5],46.3 µM (active)
same,AC50,[6],33.4 µM (active)
same,outcome,[7],inactive
same,AC50,[9],49.4 µM (active)
CC(C)(C)c1cc([N+](=O)[O-])cc(C(C)(C)C)c1O,outcome,[1],inactive
same,outcome,[2],inactive
same,AC50,[3],42.4 µM (active)
same,AC50,[4],2.52 µM (active)
same,outcome,[5],inactive
same,AC50,[6],4.23 µM (active)
same,AC50,[7],12.8 µM (active)
same,AC50,[8],28.7 µM (active)
same,outcome,[9],inactive
CCOc1ccc(N)cc1,outcome,[1],inactive
same,outcome,[2],inactive
same,outcome,[3],inactive
same,outcome,[4],inactive
same,outcome,[5],inactive
same,AC50,[6],46.6 µM (active)
same,outcome,[8],inactive
same,outcome,[9],inactive
C=CCCl,outcome,[1],inactive
same,outcome,[10],inactive
same,outcome,[3],inactive
same,outcome,[4],inactive
same,outcome,[5],inactive
same,AC50,[6],100 µM (active)
same,outcome,[7],inactive
same,outcome,[8],inactive
same,outcome,[9],inactive
CCOC(=O)OC1=C(c2cc(C)ccc2C)C(=O)NC12CCC(OC)CC2 (stereo not drawn),outcome,[1],inactive
same,outcome,[2],inactive
same,outcome,[3],inactive
same,outcome,[4],inactive
same,outcome,[5],inactive
same,outcome,[6],inactive
same,outcome,[7],inactive
same,outcome,[8],inactive
same,outcome,[9],inactive
CN(C)CCN(C)C,outcome,[1],inactive
same,outcome,[2],inactive
same,outcome,[3],inactive
same,outcome,[5],inactive
same,outcome,[6],inactive
same,outcome,[7],inactive
same,outcome,[8],inactive
same,outcome,[9],inactive
CCCCCCCCCCCCN(C)C,outcome,[1],inactive
same,AC50,[10],56.1 µM (active)
same,outcome,[3],inactive
same,outcome,[4],inactive
same,outcome,[5],inactive
same,AC50,[6],58.6 µM (active)
same,outcome,[7],inactive
same,outcome,[8],inactive
same,outcome,[9],inactive
COCCl,outcome,[1],inactive
same,outcome,[10],inactive
same,outcome,[3],inactive
same,outcome,[4],inactive
same,outcome,[5],inactive
same,outcome,[6],inactive
same,outcome,[7],inactive
same,outcome,[8],inactive
same,outcome,[9],inactive
CC(C)O.CC(C)O.OCCN(CCO)CCO.OCCN(CCO)CCO.[Ti],outcome,[1],inactive
same,outcome,[2],inactive
same,outcome,[3],inactive
same,outcome,[4],inactive
same,outcome,[5],inactive
same,outcome,[6],inactive
same,outcome,[9],inactive
Cc1cc(Cl)ccc1N,outcome,[1],inactive
same,outcome,[10],inactive
same,outcome,[3],inactive
same,outcome,[4],inactive
same,outcome,[5],inactive
same,AC50,[6],32.8 µM (active)
same,outcome,[6],inactive
same,outcome,[7],inactive
same,outcome,[8],inactive
C=CCc1ccccc1O,outcome,[1],inactive
same,outcome,[2],inactive
same,outcome,[3],inactive
same,outcome,[5],inactive
same,AC50,[6],29.3 µM (active)
same,outcome,[9],inactive
